Measurements as given in PubChem BioAssay AID1159580 (chemical genetic matrix, 2015).
Where “and” joins values, the source holds several entries; their conditions need not be identical. Equal values may be shown once. The whole screen tested about 5,500 compounds, of which about 2,000 (36%) were called active. About 18% were inconclusive and are not listed. Cut-off read from the data, not from the text of the source: active = normalized growth mostly below about 0.91 (no sharp cut-off); inconclusive = no clear call, values can overlap the other calls; inactive = mostly above about 0.92. Some of the results follow.

Experiment: chemical genetic growth profiling, strain panel (AID 1159580);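 note: tested at 20 µM; growth read once vehicle control cultures reached saturation at 30 °C; 1 = growth at the plate median or of vehicle wells; lower values mean less growth of the strain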
Conditions: S. cerevisiae deletion strains, growth OD

Measured: normalized growth

CCCCNC(=O)NS(=O)(=O)c1ccc(C)cc1
inactive: locus YAL013W, strain DEP1, hits give low values 0.995 | locus YAL021C, strain ccr4, hits give low values 1.02 | locus YAL026C, strain drs2, hits give low values 1.01 | locus YAL030W, strain snc1, hits give low values 1.02 | locus YAL040C, strain CLN3, hits give low values 0.997 | locus YBL061C, strain skt5, hits give low values 1.01 | locus YBR009C, strain hhf1, hits give low values 0.973 | locus YBR021W, strain FUR4, hits give low values 1.01 | locus YBR023C, strain chs3, hits give low values 1.02 | locus YBR171W, strain sec66, hits give low values 1.01 | locus YBR229C, strain ROT2, hits give low values 0.993 | locus YBR231C, strain swc5, hits give low values 1.01 | locus YBR279W, strain paf1, hits give low values 0.995 | locus YCL011C, strain gbp2, hits give low values 1 | locus YCL016C, strain dcc1, hits give low values 0.993 | locus YCL029C, strain bik1, hits give low values 0.979 | locus YCL061C, strain MRC1 (second series), hits give low values 1 | locus YCL061C, strain MRC1, hits give low values 1.01 | locus YCL069W, strain vba3, hits give low values 1.02 | locus YCR088W, strain abp1, hits give low values 1.02 | locus YDL005C, strain med2, hits give low values 1.01 | locus YDL035C, strain GPR1, hits give low values 0.989 | locus YDL040C, strain nat1, hits give low values 1.01 | locus YDL074C, strain BRE1, hits give low values 1.02 | locus YDL101C, strain DUN1, hits give low values 1.01 | locus YDL134C, strain PPH21, hits give low values 1 | locus YDL185W, strain tfp1, hits give low values 0.953 | locus YDL192W, strain arf1, hits give low values 0.97 | locus YDR001C, strain nth1, hits give low values 1.02 | locus YDR069C, strain doa4, hits give low values 1.02 | locus YDR101C, strain arx1, hits give low values 0.994 | locus YDR137W, strain rgp1, hits give low values 0.978 | locus YDR159W, strain sac3, hits give low values 0.93 | locus YDR162C, strain NBP2, hits give low values 0.974 | locus YDR195W, strain ref2 1.01 | locus YDR297W, strain sur2, hits give low values 1.01 | locus YDR318W, strain mcm21, hits give low values 0.978 | locus YDR334W, strain swr1, hits give low values 1.01 | locus YDR335W, strain msn5, hits give low values 1.01 | locus YDR363W, strain ESC2, hits give low values 1.01 | locus YDR388W, hits give low values 0.974 | locus YDR392W, strain spt3, hits give low values 0.927 | locus YDR502C, strain sam2, hits give low values 0.985 | locus YEL003W, strain gim4, hits give low values 1.02 | locus YEL037C, strain rad23, hits give low values 1.01 | locus YEL061C, strain CIN8 (second series), hits give low values 1.01 | locus YEL061C, strain CIN8, hits give low values 0.99 | locus YER002W, strain NOP16, hits give low values 1 | locus YER015W, strain faa2, hits give low values 1.01 | locus YER016W, strain bim1, hits give low values 0.988 | locus YER110C, hits give low values 0.982 | locus YER111C, strain swi4, hits give low values 1.02 | locus YER155C, strain BEM2 (second series), hits give low values 1.04 | locus YER155C, strain BEM2, hits give low values 0.985 | locus YER167W, strain BCK2, hits give low values 0.994 | locus YFR010W, strain ubp6, hits give low values 1.02 | locus YGL078C, strain dbp3, hits give low values 0.989 | locus YGL086W, strain mad1, hits give low values 1 | locus YGL167C, strain pmr1, hits give low values 1.01 | locus YGL173C, strain kem1, hits give low values 1.03 | locus YGL227W, strain vid30, hits give low values 1.01 | locus YGL240W, strain doc1, hits give low values 1.01 | locus YGL248W, strain PDE1, hits give low values 1 | locus YGL253W, strain hxk2, hits give low values 1 | locus YGR078C, strain PAC10, hits give low values 1.01 | locus YGR135W, strain pre9, hits give low values 0.986 | locus YGR252W, strain gcn5, hits give low values 1.21 | locus YHR013C, strain ard1, hits give low values 0.992 | locus YHR027C, strain rpn1, hits give low values 1 | locus YHR030C, strain SLT2, hits give low values 0.99 and 0.938 | locus YHR079C, strain IRE1 (second series), hits give low values 0.98 | locus YHR079C, strain IRE1, hits give low values 0.964 | locus YHR094C, strain hxt1, hits give low values 0.979 | locus YHR129C, strain ARP1, hits give low values 0.996 | locus YHR142W, strain chs7, hits give low values 1.02 | locus YHR200W, strain rpn10, hits give low values 0.985 | locus YIL066C, strain RNR3, hits give low values 0.988 | locus YIL073C, strain SPO22, hits give low values 0.831 | locus YIL125W, strain kgd1, hits give low values 0.962 | locus YIR030C, strain dcg1, hits give low values 0.982 | locus YJL092W, strain hpr5, hits give low values 1.01 | locus YJL095W, strain BCK1 (second series), hits give low values 1.02 | locus YJL095W, strain BCK1, hits give low values 1.01 and 0.954 | locus YJL115W, strain asf1, hits give low values 1 | locus YJL129C, strain trk1, hits give low values 1.01 | locus YJL134W, strain LCB3, hits give low values 0.99 | locus YJL154C, strain vps35, hits give low values 1.01 | locus YJL164C, strain tpk1, hits give low values 1 | locus YJL166W, strain qcr8, hits give low values 1.02 | locus YJL168C, strain set2, hits give low values 0.981 | locus YJL187C, strain SWE1 (second series), hits give low values 0.982 | locus YJL187C, strain SWE1, hits give low values 1.02 | locus YJR043C, strain POL32, hits give low values 1.02 | locus YJR066W, strain TOR1, hits give low values 0.92
